# Assay results published in PubChem BioAssay (Tox21).
# Where “and” joins values, the source holds several entries; their conditions need not be identical. Equal entries are not always repeated. Records with an inconclusive call do not appear. A call without a number means that no potency is given here. Calls of active or inactive are those of the source. Calls follow the shape of the dose curve; as a rule, active = well fitted inhibition curve with a large enough effect in the repeat runs; inconclusive = weak or mixed curves; inactive = flat fitted curve, though single readings scatter.
# Experiment: qHTS assay to identify small molecule HDAC inhibitors (AID 1259364); also: nearly all actives have a fitted effect of over 45% in size
# Details: HCT-116 HDAC-Glo I/II luminescence, 2 h; series mostly up to 92.4 µM
# Description: U.S. Tox21 Program National Center for Advancing Translational Sciences [NCATS] NIH Chemical Genomics Center [NCGC] U.S. Environmental Protection Agency [EPA] National Institutes of Environmental Health Sciences [NIEHS] National Toxicology Program [NTP] U.S. Food and Drug Administration [FDA] Tox21 Assay Overview: Histone deacetylases (HDACs) are a group of epigenetic enzymes that regulate gene expression by histone deacetylation. HDACs are capable of introducing epigenetic modifications and such aberrations contribute to the onset and progression of several human diseases, thus making HDACs a popular therapeutic target. For identifying endogenous class I/II HDAC inhibitors a homogenous, luminogenic HDAC I/II cell based assay was used to measure the relative activity of class I and II HDACs from cells. Wild type HCT-116 cells were used to screen Tox21 libraries for identifying class I/II HDAC inhibitors.
# Tox21 Assay Protocol Summary: HCT-116 cells were dispensed at 1,500 per well in 5uL of culture medium into white solid bottom 1536-well plates (Greiner Bio-One, Monroe, NC) using a Multidrop Combi (Thermo Scientific, Waltham, MA) dispenser. The assay plates were incubated at 37 C and 5% CO2 for an overnight, and then 23nL of compounds dissolved in DMSO and positive control were transferred using a Pintool station (Wako, San Diego, CA). The assay plates were incubated at 37C and 5% CO2 for 2hr. After compound treatment, 4uL of HDAC-Glo reagent (Promega Corporation, Madison, WI) was added to each well of the assay plates using Flying Reagent Dispenser (FRD, Aurora Discovery, San Diego, CA) and incubated the assay plates at room temperature for 30min. The luminescence signal was quantified using a ViewLux plate reader (Perkin Elmer, Shelton, CT).
# Potency is read from the fitted curve at half-maximal effect.
row,SMILES,Potency
1,CCCCCCCCCCCC[N+](C)(C)Cc1ccccc1,inactive
2,NC(CO)(CO)CO,inactive
3,COc1ccc2cc(S(=O)(=O)N[C@H](CC(=O)N[C@H](Cc3ccc(CN4[C@H](C)CCC[C@@H]4C)cc3)C(=O)N(C)C(C)C)c3ccc4c(c3)OCO4)ccc2c1,inactive
4,CC1(C)O[C@@H]2C[C@H]3[C@@H]4CCC5=CC(=O)C=C[C@]5(C)[C@@]4(F)[C@@H](O)C[C@]3(C)[C@]2(C(=O)CO)O1,inactive
5,CCCCOC(=O)c1ccc(O)cc1,27.6 µM (active) and 30.6 µM (active)
6,CC(C)C(=O)Nc1ccc([N+](=O)[O-])c(C(F)(F)F)c1,inactive
7,Cn1c(=O)c2c(ncn2C)n(C)c1=O,inactive
8,CC(O)(P(=O)(O)O)P(=O)(O)O,inactive
9,CCCCCCCCCCCCCCCC[N+](C)(C)Cc1ccccc1,inactive
10,CCCc1cc(=O)[nH]c(=S)[nH]1,inactive
11,CC(C)c1c(C(=O)Nc2ccccc2)c(-c2ccccc2)c(-c2ccc(F)cc2)n1CC[C@@H](O)C[C@@H](O)CC(=O)O,inactive
12,CN(C)C(=O)Nc1ccc(Cl)c(Cl)c1,inactive
13,O=CC(=O)c1ccccc1,inactive
14,Nc1ccc2c(c1)CN1C(=O)c3ccccc3C1=N2,326 nM (active)
15,C/C=C/C=C/C(=O)O,inactive
16,Cc1ncc([N+](=O)[O-])n1CCO,inactive
17,NC1CCCCC1,inactive
18,C1CCC(C(CC2CCCCN2)C2CCCCC2)CC1 (stereo not given),inactive
19,CC(=O)CCC(=O)O,inactive
20,CCCCC1(COC(=O)CCC(=O)O)C(=O)N(c2ccccc2)N(c2ccccc2)C1=O,inactive

row,SMILES,Potency
1,C=C1CC[C@H](O)C/C1=C\C=C1/CCC[C@]2(C)[C@@H]([C@H](C)CCCC(C)C)CC[C@@H]12,inactive
2,CCc1nc(N)nc(N)c1-c1ccc(Cl)cc1,inactive
3,COc1ccc(CN(CCN(C)C)c2ccccn2)cc1,inactive
4,CN1CCC[C@H]1c1cccnc1,inactive
5,O=C(Nc1ncc([N+](=O)[O-])s1)c1cccs1,422 nM (active)
6,CN(N=O)C(=O)N[C@@H]1[C@@H](O)[C@H](O)[C@@H](CO)O[C@@H]1O,inactive
7,CN(C)CCOC(c1ccccc1)c1ccccc1,inactive
8,CC12CCC(CC1)C(C)(C)O2,inactive
9,COc1cccc(O)c1O,inactive
10,CN[C@H]1CC[C@@H](c2ccc(Cl)c(Cl)c2)c2ccccc21,inactive
11,O=C1NC(=O)C(c2ccccc2)(c2ccccc2)N1,inactive
12,C[C@](N)(Cc1ccc(O)c(O)c1)C(=O)O,inactive
13,NS(=O)(=O)O,inactive
14,CC1(C)S[C@@H]2[C@H](NC(=O)[C@H](N)c3ccccc3)C(=O)N2[C@H]1C(=O)O,inactive
15,CCCCCCc1ccc(O)cc1O,inactive
16,O=C(O)c1ccccc1,inactive
17,Cc1cccc(C)c1,inactive
18,CCN(Cc1c(F)cccc1Cl)c1c([N+](=O)[O-])cc(C(F)(F)F)cc1[N+](=O)[O-],inactive
19,NS(=O)(=O)c1cc2c(cc1Cl)NCNS2(=O)=O,inactive
20,Nc1c(N=Nc2ccc(-c3ccc(N=Nc4cc(S(=O)(=O)O)c5ccccc5c4N)cc3)cc2)cc(S(=O)(=O)O)c2ccccc12,inactive
